# Laboratory results as given in PubChem BioAssay (EPA / NIEHS).
# Active and inactive are the calls of the source. Rule for the calls: active = hit-call score of the fitted dose curve at least 0.9, where 1 is the maximum; inactive = score below 0.9.
# Read-out: Collagen I, COL1A1 (gene 1277)
# Test: BSK_hDFCGF_CollagenI: BioMAP Diversity Plus: hDFCGF Assay for Collagen I Biomarker Activity (AID 2284250)
# Conditions: primary human foreskin fibroblasts
# Procedure: BSK_hDFCGF is a cell-based, multiplexed-readout assay that uses foreskin fibroblast, a human skin primary cell, with measurements taken at 24 hours after chemical dosing in a 96-well plate.BSK_hDFCGF_CollagenI is an assay component measured in the BSK_hDFCGF assay. It measures Collagen I antibody related to regulation of gene protein expression using ELISA technology.Data from the assay component BSK_hDFCGF_CollagenI was analyzed at the endpoint, BSK_hDFCGF_CollagenI, in the positive analysis fitting direction relative to DMSO as the negative control and baseline of activity. Using a type of binding reporter, gain or loss-of-signal activity can be used to understand protein changes. To generalize the intended target to other relatable targets, this assay endpoint is annotated to the 'cell adhesion molecules' intended target family, where the subfamily is 'collagen'.
# The levels of cell surface (or secreted, indicated by the prefix "s") biomarker endpoints were measured by ELISA. Overt cytotoxicity to cells in confluent adherent cultures (all systems other than the BT system) was assessed by measuring total protein levels using sulforhodamine B (SRB) staining in parallel cultures at the time of biomarker measurements, indicated as SRB endpoints. For proliferation assays for adherent cell types, individual cell types are cultured at sub-confluence and relative cell numbers quantified by SRB staining at time points optimized for each system (48 h: 3C and CASM3C systems; 72 h: BT and HDF3CGF systems; 96 h: SAg system). SRB was performed by staining cells with 0.1% SRB after fixation with 10% TCA and reading wells at 560 nm.Viability and proliferation of PBMC (T cells) was quantified by Alamar Blue reduction for the SAg and BT systems. For PBMC viability (referred to as PBMC Cytotoxicity within the assay endpoint names), cells were plated (75,000/well in a 96-well plate) and then chemical samples added for 1 h before addition of activators, SEB and TSST-1 (20 ng/mL final concentration each). Cells were incubated for 90 h. Then, Alamar Blue (20 uL/well) (Invitrogen, Cat DAL1100) was added for 6 h, and the plates were read with a fluorescence microplate reader at 546/580 nm (excitation/emission). For PBMC proliferation, cells were plated and activated as above but incubated for only 16 h prior to addition of Alamar Blue. Plates were read after 6 h.
row,Structure (SMILES),outcome
1,C[Si](C)(C)C(F)(F)C(F)(F)C(F)(F)F,inactive
2,O=C(Cl)C(F)(F)C(F)(F)C(F)(F)C(=O)Cl,inactive
3,FC(F)C(F)(F)COCC1CO1 (stereo not given),inactive
4,FC(F)=C(F)C(F)(F)C(F)(F)C(F)(F)C(F)(F)C(F)(F)C(F)(F)F,inactive
5,OC(O)(C(F)C(O)(O)C(F)(F)F)C(F)(F)F,inactive
6,NCC(F)(F)C(F)(F)C(F)(F)C(F)(F)F,inactive
7,OCCC(F)(F)C(F)(F)C(F)(F)C(F)(F)F,inactive
8,O=S(=O)(O)CCC(F)(F)C(F)(F)C(F)(F)C(F)(F)C(F)(F)C(F)(F)F,inactive
9,FC(F)(F)COC(OCC(F)(F)F)OCC(F)(F)F,inactive
10,FC(F)(F)C(F)(F)C(F)(F)C(F)(F)C(F)(F)C(F)(F)I,inactive
